FLuc counter: qHTS profiling assay for firefly luciferase inhibitor/activator using purifed enzyme and Km concentrations of substrates (counterscreen for miR-21 project). Luciferin 4-monooxygenase (Photinus pyralis), P08659. purified FLuc, Km substrates, luminescence inhibition. Potency, µM (doses to about 57.5 µM), usual class: inhibitors. 6.9% of 360,000 active. AID 588342, 2011; further: nearly all actives have a fitted effect of over 55% in size
Target sequence (P08659 whole entry, looked up): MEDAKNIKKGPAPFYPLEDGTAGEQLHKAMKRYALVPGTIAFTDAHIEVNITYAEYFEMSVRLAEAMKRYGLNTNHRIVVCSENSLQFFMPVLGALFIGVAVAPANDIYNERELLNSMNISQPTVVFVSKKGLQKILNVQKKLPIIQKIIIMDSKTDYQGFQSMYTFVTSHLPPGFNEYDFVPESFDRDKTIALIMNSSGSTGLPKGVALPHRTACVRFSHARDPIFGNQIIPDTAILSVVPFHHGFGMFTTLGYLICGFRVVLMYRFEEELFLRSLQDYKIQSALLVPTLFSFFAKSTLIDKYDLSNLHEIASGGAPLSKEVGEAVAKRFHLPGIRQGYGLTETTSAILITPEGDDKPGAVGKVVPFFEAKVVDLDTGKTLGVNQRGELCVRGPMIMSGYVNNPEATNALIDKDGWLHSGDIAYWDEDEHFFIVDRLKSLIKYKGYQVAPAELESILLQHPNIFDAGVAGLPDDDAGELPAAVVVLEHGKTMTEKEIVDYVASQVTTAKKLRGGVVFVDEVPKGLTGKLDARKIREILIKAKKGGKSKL
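Purified P. pyralis luciferase (10nM final) with 10uM D-luciferin and 10uM ATP (Km levels) in 50mM Tris acetate pH 7.5, 10mM Mg acetate, 0.01% Tween-20, 0.05% BSA; qHTS 6-point titration, ~60 µM downward; luminescence read.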
Rab9 prom act: qHTS Assay for Rab9 Promoter Activators; Huh7 Rab9 promoter-luciferase reporter, luminescence, 24 h; Potency, µM (doses to about 9.22 µM), usual class: activators; 2.8% of 320,000 active; AID 485297, 2010; further: nearly all actives have a fitted effect of over 60% in size
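Huh7 reporter line, Rab9 promoter upstream of luciferase. Compound exposure 24 h at 37 °C in reduced-serum medium with 10% FBS. Read-out: luminescence.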
NPC1 promoter act: qHTS Assay for NPC1 Promoter Activators; Huh7 NPC1 promoter luciferase reporter, 24 h; 2.4% of 320,000 active; Potency, µM (highest dose often 9.22 µM), actives largely listed as activators; AID 485313, 2010; further: nearly all actives have a fitted effect of over 60% in size
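Luminescence read-out of NPC1 promoter-driven luciferase in stably transfected Huh7 cells; compounds delivered in DMSO and left 24 h at 37C, 5% CO2, qHTS titration format.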
SMN2 splice enh: qHTS Assay for Enhancers of SMN2 Splice Variant Expression. HEK293 SMN2-luciferase splicing reporter, luminescence, 30-36 h. Potency, µM (series often up to 46.1 µM), usual class: activators. 2.8% of 210,000 active; further: nearly all actives have a fitted effect of over 55% in size
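qHTS luciferase splicing reporter: luminescence rises when SMN2 exon 7 is included in transfected HEK293 cells. Compound exposure lasted 30-36 h at 37C, with 4.5 mM final sodium butyrate as control, followed by a ONE-Glo read.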
ELG1 genotox: qHTS screen for small molecules that induce genotoxicity in human embryonic kidney (HEK293T) cells expressing luciferase-tagged ELG1; HEK293T ELG1-luciferase reporter, luminescence, 16 h; Potency, µM (series often up to 46 µM), hits mostly activators; 1.3% of 330,000 active; further: nearly all actives have a fitted effect of over 60% in size
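Step 1: seed 2,000 HEK293T ELG1-luciferase cells per well. Step 2: add compound or DMSO, incubate 16 hr at 37 °C. Step 3: ONE-Glo, 30 min at room temperature, read luminescence.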
KinaseGlo FLuc: Counterscreen for Luciferase (Kinase-Glo TM) Inhibition; Kinase-Glo luciferase, ATP luminescence, 8 min; Potency, µM (top dose mostly 38.3 µM), most hits filed as inhibitors; 0.28% of 200,000 active; AID 1379, 2008; further: nearly all actives have a fitted effect of over 60% in size
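Light output from Kinase-Glo luciferase with luciferin and 10 uM ATP in 50 mM imidazole pH 7.2, KCl, MgCl2, Tween 20, BSA; compound pin-delivered, 8-min ambient incubation, then luminescence read.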
Hits are given with their value; - = inactive; ? = inconclusive; . = no result given; [ ] = dose if it differs, or a comment. Compounds with a hit are over-represented: about 7.3% of the library has one in this group of screens. The call rests on the fitted dose curve; in most records, active means well fitted curve in the direction sought with a large enough effect; inconclusive means small, poorly fitted or top-dose-only effect, or another doubt; inactive means no such curve, though single readings can be large; an effect the other way counts as inactive or inconclusive.

SMILES	FLuc counter	Rab9 prom act	NPC1 promoter act	SMN2 splice enh	ELG1 genotox	KinaseGlo FLuc
CC(=O)C(C)Oc1ccc2c3c(c(=O)oc2c1)CCCCC3 (stereo unspecified)	21µM	2.8µM	?	?	9.2µM	-
Cc1c(C(=O)Nc2nc(-c3ccc(F)cc3)ns2)oc2ccc(Cl)cc12	-	.	.	-	.	.
C[C@@H](NC(=O)CN(c1ccccc1)S(=O)(=O)N(C)C)c1ccccc1	-	.	.	-	.	.
COc1ccc(NC(=O)Nc2ccc(N3CCOCC3)c3nonc23)c(OC)c1	-	-	-	-	-	-
CC(C)Oc1ccc2c(=O)c(-c3ccccc3)coc2c1	1.69µM	0.891µM	0.794µM	3.16µM	9.2µM	-
O=C(NNc1nc2cc3c(cc2s1)OCO3)c1ccccc1	?	-	-	-	-	-
O=C(/C=C/c1ccccc1)c1ccc2c3c(cccc13)CC2	12µM	-	-	.	?	.
CN(C(=O)c1cc(-c2ccccc2)on1)C1CCCCC1	8.49µM	2.82µM	1.26µM	.	?	.
CC1CCc2c(C(=O)NCc3ccco3)csc2C1 (stereo unspecified)	-	-	-	.	-	.
COc1ccc(-n2c(C)cc(/C=C3\C(=N)N4N=C(CC(=O)N5CCOCC5)SC4=NC3=O)c2C)cc1	?	-	-	.	-	.
Cc1ccc([C@@]2(C)CC/C(=N/N=C3\CC[C@](C)(c4ccc(C)c(C)c4)c4cc(C)c(C)cc43)c3cc(C)c(C)cc32)cc1C	.	.	.	-[9.22 µM]	.	-[7.66 µM]
COc1cc(Cl)c(C)cc1NC(=O)c1cnc(N2CCOCC2)c2ccccc12	-	.	.	.	.	.
CCOC(=O)c1ccc2[nH]c3c(c2c1)CCCC3	11µM	?	2.8µM	.	23µM	.
Cc1cnc(C(=O)Nc2nnc(C)s2)cn1	-	-	-	-	-	-
CCc1ccccc1Nc1nn2c(=O)c3ccc(C(=O)NCc4cccs4)cc3nc2s1	-	-	-	.	.	.
Cc1cc(-c2nc3ccccc3c(=O)o2)ccc1[N+](=O)[O-]	2.7µM	-	-	.	?	.
CN(C)CCN(C(=O)c1cccs1)c1nc2cc3c(cc2s1)OCCO3	-	?	-	.	?	.
COc1cccc(Cn2c(CNC(=O)C(C)C)nc3cccnc32)c1	-	.	.	.	.	.
CC(C)(C)c1cc(C(=O)N/N=C/c2ccco2)n[nH]1	13µM	?	?	?	-	-
CCc1sc(C(=O)Nc2nc(C)cs2)cc1C	1.9µM	?	1.26µM	.	?	.
Cc1ccsc1C(=O)OCC(=O)NCCC1=CCCCC1	12µM	-	-	-	?	-
Cc1nc2c(-c3ccc(F)cc3)cnn2c(N)c1-c1ccc(F)cc1	0.85µM	0.56µM	0.45µM	.	1.2µM	.
Cc1ccc(/C(N)=N/OC(=O)c2cc(-c3ccccc3)nc3ccccc23)cc1	13.5µM	-	-	-	-	-
CSc1ccc(C(=O)Nc2ccc(-c3nc4ccccc4s3)c(O)c2)cc1	-	.	.	.	.	.
CN1CCN(c2ccc(NC(=O)c3ccc(-c4cccc([N+](=O)[O-])c4)o3)cc2)CC1	15µM	-	-	-	-	-
SMILES	FLuc counter	Rab9 prom act	NPC1 promoter act	SMN2 splice enh	ELG1 genotox	KinaseGlo FLuc
Cc1nc2ccc(NC(=O)Cc3ccccc3F)cc2s1	6.75µM	?	2.82µM	11.2µM	8.2µM	-
O=C(Nc1nc(-c2ccccc2)cs1)c1cccnc1	?	-	-	-	-	-
CCNC(=S)NNC(=O)c1csc(C(C)C)c1	-	?	-	11.2µM	-	-
COCCNC(=O)c1ccc2c3n(nc2c1)-c1ccccc1CO3	3.8µM	1µM	1.1µM	.	?	.
CCCOc1ccc(-c2nc(-c3ccc([N+](=O)[O-])cc3)cs2)cc1	?	?	-	.	-	.
Clc1ccc(OCc2cn3ccccc3n2)c2ncccc12	12µM	2.8µM	3.5µM	.	?	-
COc1cc2ccccc2cc1C(=O)Nc1sc2c(c1C(N)=O)CCN(C(C)C)C2	9.5µM	-	-	.	-	.
CC(NC(=O)C(=O)NN=C1CCCCCCC1)c1ccccc1 (stereo unspecified)	-	-	-	-	-	-

Source: PubChem BioAssay (National Center for Advancing Translational Sciences (NCATS))
